Hit rate of the full screen: of about 340,000 compounds, about 2,100 (0.62%) were called active. The list is a sample of the results. Potency and affinity values are given separately. Unmarked numbers belong to inactive results.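 How the source made its calls: active means first-screen hits whose inhibition reached a set limit at any dose in the follow-up dose series; inconclusive means inhibition above the set first-screen limit but never retested; inactive means the rest.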

Chain of Rac GTPase-activating protein 1 (Homo sapiens) (Q9H0H5 whole entry, looked up): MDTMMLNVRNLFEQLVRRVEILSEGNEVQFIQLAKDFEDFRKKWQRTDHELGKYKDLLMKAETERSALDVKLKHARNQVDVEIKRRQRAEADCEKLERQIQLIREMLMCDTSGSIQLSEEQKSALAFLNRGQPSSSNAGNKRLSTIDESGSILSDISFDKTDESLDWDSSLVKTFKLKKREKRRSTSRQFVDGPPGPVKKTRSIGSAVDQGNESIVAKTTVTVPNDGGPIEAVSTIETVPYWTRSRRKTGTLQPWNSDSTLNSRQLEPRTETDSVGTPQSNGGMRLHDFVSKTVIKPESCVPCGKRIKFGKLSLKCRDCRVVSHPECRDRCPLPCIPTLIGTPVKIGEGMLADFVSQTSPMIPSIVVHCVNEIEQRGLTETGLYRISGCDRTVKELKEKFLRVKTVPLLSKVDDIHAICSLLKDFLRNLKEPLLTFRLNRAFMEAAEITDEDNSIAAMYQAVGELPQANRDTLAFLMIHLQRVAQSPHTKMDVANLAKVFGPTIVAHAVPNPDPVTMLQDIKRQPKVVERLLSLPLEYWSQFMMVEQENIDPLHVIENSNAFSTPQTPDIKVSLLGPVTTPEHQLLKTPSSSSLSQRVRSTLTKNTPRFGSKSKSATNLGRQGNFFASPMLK

The assay addresses Rac GTPase-activating protein 1 (Homo sapiens) (UniProt Q9H0H5). Description: MgcRacGAP GTPase-activating activity inhibitors, confirmation, biochemical, ADP Hunter fluorescence, primary and confirmatory (AID 624330).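 Further: fluorescence reports GDP produced by GAP-driven GTP hydrolysis.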 As to conditions: MgcRacGAP-stimulated Rac1 GTP hydrolysis, at 30 µM, hits give high values, GST-tagged Rac1 F28L mutant substrate.
Regarding `COc1cc(OC)cc(C(=O)Nc2ncn[nH]2)c1`, the inhibition is 6.96%.
The figure for `COc1cc(/C=N/N2C(=O)C3C4c5ccccc5C(c5ccccc54)C3C2=O)ccc1O` (stereo not given) is 4.88%; for `O=C1c2ccccc2C(=O)N1N=Cc1ccc2c(c1)OCO2` it is 5.49%; for `O=C1c2ccccc2C(=O)N1/N=C/c1ccc(O)c(O)c1O` it is -97.2%.
Turning to `O=C1C2C3C=CC(CC3)C2C(=O)N1/N=C/c1ccc(O)cc1` (stereo not given), the inhibition is 1.46%.
For `O=C1C2C3C=CC(CC3)C2C(=O)N1/N=C/c1ccccc1O` (stereo not given), the inhibition is 3.85%.
Turning to `COc1ccc(/C=N/N2C(=O)c3ccccc3C2=O)cc1`, the inhibition is -3.67%.
Regarding `CC(NC(=O)C1CC(=O)N(c2ccc3c(c2)OCCO3)C1)c1ccccc1` (stereo not given), the inhibition was 10.6%.
`C/C(=N\NC(=O)C(c1ccncc1)N1CCOCC1)c1ccc(Br)cc1` (stereo not given): the inhibition is 5.86%.
The figure for `Cc1cccc(NC(=O)CN2C(=O)N/C(=C/c3cc(C)n(-c4cccnc4)c3C)C2=O)c1` is -10.6%; for `COc1ccccc1C(CNC(=O)c1cccc(S(=O)(=O)N2CCCc3ccccc32)c1)N(C)C` (stereo not given) it is 4.28%.
On to `Cc1cc(C)nc(NS(=O)(=O)c2ccc(NC(=S)NC(=O)C(C)(C)C)cc2)n1`, for which the inhibition was 8.49%.
Consider `CC(=O)N1CCc2cc(S(=O)(=O)NCCCOC(C)C)ccc21`, for which the inhibition is 2.11%.
`CC(=O)c1ccc(S(=O)(=O)N2CCC3(CC2)CC(=O)c2ccccc2O3)cc1`: the inhibition is 14.3%.
To `O=S(=O)(c1cccs1)N1CCN(c2ccccc2Cl)CC1` belongs 1.05%; to `CC(=O)Nc1ccc(NC(=O)Cn2cnc3c(nnn3Cc3ccc(F)cc3)c2=O)cc1`, 1.41%; to `c1ccc2cc(OCCOCCOc3ccc4ccccc4c3)ccc2c1`, -0.76%.
To `CN(C)CCOc1ccc2ccccc2c1` belongs 25.2%.
The figure for `CC1=C(C)CC2(SC1)C(=O)N(c1ccccc1)N=C2N` (stereo not given) is 15%; for `CC[C@@H](C)[C@@H](C(=O)N1CCN(C(=O)OC(C)(C)C)CC1)n1cc(CCCCNC(=O)OC(C)(C)C)nn1` it is 7.52%.
With `Cc1ccc(CNc2ncc(-c3ccc4c(c3)OCO4)n2C)cc1`, the inhibition was 30.1%.
The figure for `Cn1c(-c2ccc3c(c2)OCO3)cnc1NCc1ccc(Cl)cc1` is 27.4%; for `COc1ccc(-c2cnc(NCc3cc4c(cc3[N+](=O)[O-])OCO4)n2C)cc1` it is 28.1%; for `Cn1c(-c2ccc(F)cc2)cnc1NCc1cc2c(cc1[N+](=O)[O-])OCO2` it is 27.6%.
Consider `Cn1c(-c2ccc3c(c2)OCO3)cnc1NCc1cccc(O)c1`, for which the inhibition was 26.8%.
Turning to `Cn1c(-c2ccc3c(c2)OCO3)cnc1NCc1ccccc1`, the inhibition is 30.7%.
The figure for `COc1ccccc1N1CCN(S(=O)(=O)c2ccc(NC(C)=O)cc2)CC1` is 7.69%; for `Cc1c(-c2ccccc2)nc2ccccc2c1C(=O)Oc1ccc([N+](=O)[O-])cc1` it is -7.74%; for `Cc1ccc(S(=O)(=O)N2CC3(O)CN(C(=O)OC(C)C)N(C(=O)OC(C)C)CC3(OC(=O)NC3CCCC3)C2)cc1` (stereo not given) it is 9.25%.
Regarding `CC(=O)Nc1ccc(S(=O)(=O)NNC(=O)c2ccc([N+](=O)[O-])cc2)cc1`, the inhibition is 1.83%.
To `COC(=O)CN1C(=O)C(O)(CC(=O)c2ccccc2)c2ccccc21` (stereo not given) belongs 9.4%.
To `CC(C)(C)OC(=O)NCCCCCNC(=O)c1nc[nH]c1C(=O)NCC(=O)OCc1ccccc1` belongs 5.97%; to `CCN(CC1COc2ccccc2O1)C(=O)CN1C(=O)NC(C)(c2ccccc2)C1=O` (stereo not given), 1.68%; to `NC(=O)c1ccc(NC(=O)COC(=O)c2cccc(Oc3ccccc3)c2)cc1`, -3.55%.
For the compound `CCOCCCNC(=S)N1CCCN(c2nc3cc(C)ccc3cc2C#N)CC1`, the inhibition was 10.8%.
Take `COc1cccc(/C=N/NC(=O)CNC(=O)c2ccc3c(c2)OCCO3)c1O`: the inhibition is 8.24%.
In the case of `COc1ccc(/C=C(/NC(=O)c2ccccc2)C(=O)N/N=C/c2ccc3c(c2)OCO3)cc1OC`, the inhibition was 4.26%.
The figure for `CN(C)c1ccc(/C=N/NC(=O)CNC(=O)c2ccc3c(c2)OCCO3)cc1` is 14.6%.
The figure for `COc1ccc(/C=N/NC(=O)CNC(=O)c2ccc3c(c2)OCCO3)cc1OC` is 12.1%; for `COc1ccc(/C=N/NC(=O)c2ccc3c(c2)OCO3)cc1` it is 7.95%.
Turning to `O=C(N/N=C/c1ccc2c(c1)OCO2)/C(=C/c1ccc2c(c1)OCO2)NC(=O)c1ccccc1`, the inhibition is -2.17%.
To `O=C(N/N=C/c1ccc2c(c1)OCO2)c1ccc2c(c1)OCO2` belongs 9.83%.
To `O=C(CNC(=O)c1ccc2c(c1)OCCO2)N/N=C/c1ccc(Cl)cc1` belongs 13.2%; to `CCOC(=O)C(NC(=O)c1ccc(OC)cc1)(Nc1cc(C)on1)C(F)(F)F` (stereo not given), 9.87%.
On to `Cc1ccccc1NC(=O)OCc1cccnc1Oc1ccc(Cl)cc1`, for which the inhibition was 10.3%.
The figure for `C/C(=N\NC(=O)c1cc(C)oc1C)c1ccc2c(c1)OCO2` is 6.44%.
For the compound `CN(C)CCCN(Cc1ccccc1)C(=S)Nc1cccc(C(F)(F)F)c1`, the inhibition was 3.49%.
To `Cc1ccc2c(c1)NC(=O)C(CC(=O)Nc1ccc(CN3CCC(C)CC3)cc1)O2` (stereo not given) belongs 4.76%; to `Cc1[nH]c(N=Nc2ccccc2)nc1N=Nc1ccccc1`, 8.63%.
Take `Cc1ccccc1OCC(=O)Nc1ccccc1N1CCC(C)CC1`: the inhibition is 4.53%.
On to `O=C(C[n+]1ccc(-c2ccccc2)cc1)Nc1ccc([N+](=O)[O-])cc1`, for which the inhibition was 8.73%.
To `COC(=O)C1=C(C)N(Cc2ccccc2)C(=NCCCCO)N[C@H]1c1cccc(C(F)(F)F)c1` belongs 10.7%; to `CC1(C)NS(=O)(=O)Oc2ccccc21`, 15.4%.
As to `O=C(NC1=NCCS1)C1CC(=O)N(c2ccc(F)cc2)C1` (stereo not given), the inhibition is 3.19%.
On to `Cc1nc2c(ncn2-c2ccccc2)c(=O)n1NC(=O)CN1CCOCC1`, for which the inhibition was 6.81%.
Take `COc1ccc(/C=C/C(=O)c2ccc3c(c2)OCO3)cc1OC`: the inhibition was 0.8%.
Consider `COc1cc(/C=C/C(=O)c2ccc3c(c2)OCO3)cc(OC)c1OC`, for which the inhibition is 9.6%.
To `COc1ccc(C(CC(=O)N2CCCCC2)c2c(OC)cc(OC)c3c(-c4ccccc4)cc(=O)oc23)cc1` (stereo not given) belongs 5.73%.
To `COc1ccccc1N1CCN(C2CCCN(Cc3ccc(Cl)cc3)C2)CC1` (stereo not given) belongs -6.75%; to `COc1ccc(Br)cc1C(C[N+](=O)[O-])c1c(N)n(C)c(=O)n(C)c1=O` (stereo not given), 10.7%.
The figure for `Cc1ccc(C(C[N+](=O)[O-])c2c(N)n(C)c(=O)n(C)c2=O)cc1` (stereo not given) is 5.58%.
Regarding `COc1ccc(/C=C2/N=C3CCCCCN3C2=O)cc1`, the inhibition was 4.99%.
As to `O=C1/C(=C/c2ccncc2)N=C2CCCCCN12`, the inhibition is 3.48%.
To `COc1ccc(/C=C2/N=C3CCCCCN3C2=O)cc1OC` belongs 3.87%.
To `COc1ccc(/C=C2\N=C3CCCCCN3C2=O)cc1OC` belongs -1.04%.
With `COCCn1c(SCC(=O)c2cccc(OC)c2)nnc1-c1ccco1`, the inhibition was 13.4%.
`CC(=O)Nc1ccc(NS(=O)(=O)c2c(Cl)cccc2Cl)cc1`: the inhibition was 5.14%.
Consider `Cc1cc(C)n2c(SCC(=O)N(CC(C)C)c3c(N)n(CC(C)C)c(=O)[nH]c3=O)nnc2n1`, for which the inhibition is 5.05%.
To `O=C(O)CCC(=O)Nc1cccc(C(=O)c2ccccc2)c1` belongs 8.75%.
The figure for `COc1cccc(OC)c1OCCCN1CCC(Cc2ccccc2)CC1` is 28%; for `OCc1ccccc1OCCCN1CCC(Cc2ccccc2)CC1` it is 22.1%; for `N#CC1(NC(=O)CSc2nnc(Cc3ccccc3)o2)CCCCC1` it is -4.91%.
Take `CC1CC(C)CN(C(=O)c2ccc(CSc3nc4ccncc4[nH]3)cc2)C1` (stereo not given): the inhibition was 4.54%.
The figure for `COc1ccc(C(CNC(=O)c2cc(C)oc2C)N2CCOCC2)cc1` (stereo not given) is -3.27%.
To `COc1ccc(C(=O)NCC(c2ccc3c(c2)OCO3)N2CCN(c3ccc(OC)cc3)CC2)cc1` (stereo not given) belongs 7.8%; to `COc1ccc(N2CCN(C(CNC(C)=O)c3ccc4c(c3)OCO4)CC2)cc1` (stereo not given), 11.6%.
To `COc1ccc(C(CNC(=O)c2cc(F)c(F)c(F)c2F)N2CCOCC2)cc1` (stereo not given) belongs 5.28%; to `COc1ccc(N2CCN(C(CNC(=O)C(C)C)c3ccc4c(c3)OCO4)CC2)cc1` (stereo not given), 26.1%; to `COC(=O)NCC(c1ccc2c(c1)OCO2)N1CCN(c2ccccc2)CC1` (stereo not given), 6.79%.
Regarding `COc1cccc(CC(=O)OCC(=O)NC2(C#N)CCCCC2)c1`, the inhibition was 6.74%.
The figure for `COc1ccc(N2CC(C(=O)OCC(=O)NCc3ccccc3)CC2=O)cc1` (stereo not given) is -1.54%.
To `C=CCn1c(SCC(=O)c2ccc(O)c(O)c2)nnc1-c1ccc(OC)cc1` belongs 8.3%.
Turning to `C=CCn1c(SCC(=O)c2ccc(O)c(O)c2)nnc1-c1ccc(C)cc1`, the inhibition is 24.7%.
The figure for `C=CCn1c(SCC(=O)c2ccc(O)c(O)c2)nnc1-c1ccccc1OC` is 19.4%; for `C=CCn1c(SCC(=O)O)nnc1-c1cccc(Cl)c1` it is -7.04%; for `O=C(COc1ccccc1F)NCc1nc2ccccc2[nH]1` it is 10.2%.
The figure for `N#Cc1ccc(Cl)cc1NC(=O)COC(=O)[C@H](CCC(N)=O)NC(=O)c1ccc(F)cc1` is -1.8%; for `C[C@H](O)CNC(=O)c1[nH]cnc1C(=O)Nc1ccc(CNC(=O)OC(C)(C)C)cc1` it is 13.6%.
The figure for `COc1ccc(N2CCN(c3ccc(C(=O)O)cc3[N+](=O)[O-])CC2)cc1` is 25.5%.
Take `CC(=O)c1ccc(N2CCN(c3ccc(C(N)=O)cc3[N+](=O)[O-])CC2)cc1`: the inhibition was 6.37%.

These data come from PubChem BioAssay AID624330 (Southern Research Specialized Biocontainment Screening …, 2012).
